# aDG glyco up: increases alpha dystroglycan glycosylation; Pro5-aDG cells, alpha-DG glycosylation AlphaScreen (IIH6); 0% Pro5, 100% B10-LARGE cell signal; activation, % at 10 µM; 360,000 compounds, 0.22% hits;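 active = activation of at least 8% versus controls, or a plate z-score of at least 8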;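 note: Pro5 are CHO cells carrying HIG-tagged alpha-DG that lacks glycosylation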
# Glyco luc inh: blocks N-linked glycosylation in D54 reporter cells | D54 ERlucT glycosylation luciferase reporter, 24 h; percent of 100 nM tunicamycin response | reporter increase, % at 12.5 µM | 360,000 compounds, 0.23% hits;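 active = mean luciferase reporter signal, scaled so untreated is 0 and the glycosylation-blocking control 100, at or above a set limit in every replicate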;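 note: luciferase carries N-glycosylation sites so blocking glycosylation raises the light; 0% = median of neutral control wells and 100% = median of 100 nM tunicamycin wells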
# ARNT-TACC3 inh: ARNT/TACC3 interaction disruption | AID 623870 | AlphaScreen His-ARNT PAS-B/GST-TACC3 binding, luminescence; TACC3 fragment carries E629A point mutation | inhibition, % at 9.99 µM | Q9Y6A5 | 390,000 compounds, 0.66% hits;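 active = mean inhibition of replicates at least 50% and at least half of replicates each reaching 50%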;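 note: 0% = complete ARNT plus TACC3 wells and 100% = ARNT alone without TACC3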
# Vif inh: blocks HIV Vif function | 340,000 compounds, 0.35% hits | inhibition, % at 7.49 µM | HEK293T cells, Vif self-association by quenched fluorescence, imaging, 24 h; in the data active = inhibition above about 50%, passing the limit was not always enough
# Cardio protect: modulators protecting cardiomyocytes from myocardial damage | H9c2 cardiomyocytes, H2O2 injury protection, ATPLite, 2 h | protection from H2O2 cell death, % at 20 µM | 360,000 compounds, 0.63% hits;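 active = compounds giving at least 50% protection of heart cells from peroxide-induced death in the single-dose screen, raw or plate-pattern-corrected value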;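 note: 0% = DMSO wells with peroxide and 100% = DMSO wells without peroxide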
# * marks the source's active call; other numbers are inactive results; / = not tested or not shown. This is a sample that favours compounds with a hit; in the whole collection about 1.7% have one here.
SMILES,aDG glyco up,Glyco luc inh,ARNT-TACC3 inh,Vif inh,Cardio protect
COc1ccc(-c2ccc([C@@H]3[C@H](CO)N4CCCCN(C(=O)Cc5ccccc5)C[C@@H]34)cc2)cc1,/,/,4.9,/,/
CN1CCN(c2ccc([N+](=O)[O-])c3no[n+]([O-])c23)CC1,-0.2,-18.7,37.9*,-1.2,-1.9
CC=Cc1ccc2n(c1=O)C[C@H]1[C@H](CO)[C@@H](C(=O)N(C)C)N[C@@H]21 (mixture of isomers),/,/,-9.9,/,/
Cc1c(N=Nc2c(O)n(-c3ccc(Br)cc3)c(=O)[nH]c2=O)c(=O)n(-c2ccccc2)n1C,-0.1,5.9,61.1*,3.9,-0.8
O=C(N/N=C\C1C(=O)NC(=S)N(c2ccccc2)C1=O)c1ccc(O)cc1 (stereo not given),-0.2,0.0,71.9*,25.0,9.8
CCN1[C@@H]2Cn3c(ccc(-c4cccc(C(=O)N(C)C)c4)c3=O)[C@H]1[C@@H](C(=O)OC)[C@@H]2CO,/,/,-3.2,/,/
O=C(O)[C@@H]1[C@@H](CO)[C@@H]2Cn3c(cccc3=O)[C@H]1N2C(=O)c1ccccc1,/,/,8.9,/,/
COC(=O)[C@@H]1[C@@H](CO)[C@@H]2Cn3c(ccc(-c4cccnc4)c3=O)[C@H]1N2S(=O)(=O)c1ccccc1C,/,/,-11.8,/,/
Cc1c(N=Nc2c(O)[nH]c(=O)[nH]c2=O)c(=O)n(-c2ccccc2)n1C,-0.1,2.3,65.4*,-1.5,-0.7
S=C(NCCc1ccccc1)NCCc1cnc[nH]1,0.1,7.6,57.3*,-0.8,2.1
O=C(N/N=C/c1c(O)n(-c2ccccc2)c(=S)[nH]c1=O)c1ccccc1,-0.3,2.9,63.6*,-2.0,-0.1
Oc1cccc2cccnc12,-0.3,2.0,/,0.8,5.6
Oc1ccc(CC2CC3CCN2CC3)cc1O (stereo not given),0.3,2.9,5.6,1.3,11.3
COC(=O)[C@@H]1[C@@H](CO)[C@@H]2Cn3c(ccc(-c4ccccc4)c3=O)[C@H]1N2CC1CCOCC1,/,/,-6.7,/,/
COCCn1c(O)c(/C=N/NC(=O)CSC(=S)N2CCCC2)c(=O)[nH]c1=S,-0.4,1.0,61.0*,9.5,0.7
Cn1c(O)c(/C=N/NC(=O)c2ccncc2)c(=O)n(C)c1=S,0.1,-1.2,59.2*,/,-12.6
Cc1ccccc1-n1c(O)c(/C=N/NC(=O)c2ccccc2O)c(=O)[nH]c1=S,-0.1,0.4,57.1*,2.4,3.0
N#Cc1cccc(-c2ccc([C@H]3[C@H]4CN(C(=O)Cc5ccccc5)CCCCN4[C@H]3CO)cc2)c1,/,/,5.0,/,/
COC(=O)[C@@H]1[C@@H](CO)[C@@H]2Cn3c(ccc(-c4ccccc4F)c3=O)[C@H]1N2,/,/,1.8,/,/
O=c1[nH]c(O)c(/C=C2/C=CC(c3cc(Cl)ccc3Cl)=N2)c(=O)[nH]1,0.1,48.8*,-5.8,-3.2,-16.5
N#CC1(c2ccccc2)CCN(C2CC(=O)N(c3cccc(F)c3)C2=O)CC1 (stereo not given),-0.4,2.1,5.4,1.4,-0.7
COC(=O)C1=C(c2ccc3ccccc3c2)C[C@@H]2CC[C@H]1N2C(=O)NC1CCCCC1,0.5,-3.6,7.0,-5.4,-2.0
COc1cc(/C=C/c2nc3ccccc3c(=O)n2-c2ccc(O)cc2)ccc1O,-0.3,6.6,-2.1,-9.7,66.1*
CCCCn1c(O)c(/C=N/NC(=O)c2ccncc2)c(=O)[nH]c1=S,0.0,-0.3,60.3*,1.5,-1.7
COc1ccc(-n2c(/C=C/c3ccc(O)c(O)c3)nc3ccccc3c2=O)cc1,-0.4,-3.1,1.0,-7.6,56.6*
SMILES,aDG glyco up,Glyco luc inh,ARNT-TACC3 inh,Vif inh,Cardio protect
COC(=O)[C@H]1[C@H](CO)[C@H]2Cn3c(ccc(-c4ccc(OC)cc4)c3=O)[C@@H]1N2C(=O)c1ccccc1F,/,/,-2.9,/,/
O=C(N/N=C/c1c(O)n(-c2ccccc2)c(=O)[nH]c1=O)c1ccncc1,-0.5,2.7,71.5*,3.0,-2.0
O=C(N/N=C/c1c(O)n(Cc2ccccc2)c(=O)[nH]c1=O)c1ccncc1,-0.1,0.5,/,1.7,0.8
COC(=O)[C@@H]1[C@@H](CO)[C@@H]2Cn3c(ccc(/C=C/c4ccccc4)c3=O)[C@H]1N2C(=O)C1CC1,/,/,-3.4,/,/
C[C@]12CC[C@@H]3c4ccc(O)c(O)c4CC[C@H]3[C@@H]1CC[C@@H]2O,0.2,-0.1,-2.2,16.4,121.2*
COC(=O)[C@H]1[C@H](CO)[C@H]2Cn3c(ccc(-c4cccc(OC)c4)c3=O)[C@@H]1N2C(=O)c1cnccn1,/,/,2.8,/,/
COc1cc2c(cc1OC)-c1c(OC)c(OC)cc3c1[C@H](C2)N(C)CC3,0.0,1.8,68.8*,2.1,5.7
Nc1ccccc1N=Cc1c(O)n(CCC2=CCCCC2)c(=O)[nH]c1=O,-0.1,0.8,-3.2,-2.6,-0.4
Cc1ccccc1S(=O)(=O)N1[C@@H]2c3ccc(-c4cccnc4)c(=O)n3C[C@H]1[C@H](CO)[C@H]2C(=O)O,/,/,-2.0,/,/
O=C(N/N=C/c1c(O)n(C2CC2)c(=S)[nH]c1=O)c1ccccc1O,-0.2,-0.2,59.9*,1.3,-2.0
Cn1c(O)c(/C=N/NC(=O)c2ccncc2)c(=O)[nH]c1=S,0.0,0.1,/,1.8,5.5
CCCCC(=O)N/N=C/c1c(O)n(Cc2ccc(F)cc2)c(=O)[nH]c1=O,0.0,-0.7,68.7*,4.3,8.2
CC=Cc1ccc2n(c1=O)C[C@H]1[C@H](CO)[C@@H](C(=O)OC)[C@@H]2N1C(=O)CC1CC1 (mixture of isomers),/,/,-3.1,/,/
CCn1c(=O)cc(OCC(=O)N2CCN(Cc3ccc4c(c3)OCO4)CC2)c2ccccc21,0.3,4.7,-3.5,67.1*,10.0
O=C(N/N=C/c1c(O)n(Cc2ccc(F)cc2)c(=O)[nH]c1=O)c1ccccc1,0.0,-1.1,49.8*,8.4,10.5
CCC(C)/C=C(C)/C=C/C1=CC2=C(Cl)C(=O)C(C)(OC(C)=O)C(=O)C2=CO1 (stereo not given),0.0,5.2,48.9*,3.7,-4.5
CC=Cc1ccc2n(c1=O)C[C@@H]1[C@@H](CO)[C@H](C(=O)OC)[C@H]2N1S(=O)(=O)c1cccc(C)c1 (mixture of isomers),/,/,-2.3,/,/
CCCCCCC(=O)N/N=C/c1c(O)n(CCCC)c(=S)[nH]c1=O,0.0,-0.5,10.9,-4.4,9.0
Cc1ccc(-n2c(O)c(/C=N/NC(=O)c3ccncc3)c(=O)[nH]c2=O)cc1,-0.4,1.4,/,10.2,3.8
COC(=O)[C@@H]1[C@@H](CO)[C@@H]2Cn3c(ccc(-c4ccccc4F)c3=O)[C@H]1N2C(=O)C1CCC1,/,/,-1.7,/,/
COc1cccc(OP(=O)(Nc2ccccc2)Oc2cccc(OC)c2)c1,-0.2,-4.7,5.8,-60.6,70.3*
COc1ccc(CCn2c(O)c(/C=N/NC(=O)c3ccncc3)c(=O)[nH]c2=O)cc1OC,-0.4,0.0,76.2*,0.9,1.0
COc1ccc(OC)c(NP(=O)(Oc2ccccc2)Oc2ccccc2)c1,0.1,-3.9,-1.7,-7.6,7.9

# Compound activity as filed in PubChem BioAssay.
